# Experimental data taken from the supplement of paper PMC13380429.
# How the values were obtained:
# [1] = test system: Vero E6 infected with SARS-CoV-2; assay: morphology score (similarity to uninfected cells); higher = more like uninfected cells; settings: 24 h
# [2] = test system: Vero E6 infected with SARS-CoV-2; assay: SARS-CoV-2 infection rate relative to infected DMSO; higher = more infection, active = 60 or less; settings: 24 h
Structure (SMILES),morphology score [1],SARS-CoV-2 infection rate [2]
CN(C)[C@@H]1C(O)=C(C(N)=O)C(=O)[C@@]2(O)C(O)=C3C(=O)c4c(O)ccc(Cl)c4[C@@](C)(O)[C@H]3C[C@@H]12 (10 µM),0.129,102% (inactive)
CCn1cc(-c2ccnc3[nH]c(-c4cccc(CN(C)C)c4)cc23)c(-c2ccc(NC(=O)N(C)C)cc2)n1 (0.833333 µM),-0.185,106% (inactive)
Cc1cc(-c2ccccc2)nnc1NCCN1CCOCC1 [minaprine] (10 µM),0.145,103% (inactive)
CCn1c(-c2nonc2N)nc2cnc(Oc3cccc(NC(=O)c4ccc(OCCN5CCOCC5)cc4)c3)cc21 (10 µM),0.306,97% (inactive)
O=C(/C=C/c1ccccc1)NC(NC(=S)Nc1cccc2cccnc12)C(Cl)(Cl)Cl (stereo not drawn) [salubrinal] (10 µM),-0.178,108% (inactive)
NS(=O)(=O)c1ccc(C(=O)O)cc1 [carzenide] (10 µM),0.174,102% (inactive)
COc1ccc(-c2ccc(=N)n(CCCC(=O)O)n2)cc1 [gabazine] (10 µM),-0.176,103% (inactive)
CC(C)(C)c1cc(NC(=O)Nc2ccc(-c3cn4c(n3)sc3cc(OCCN5CCOCC5)ccc34)cc2)no1 [quizartinib] (10 µM),0.177,97.5% (inactive)
NC[C@H]1O[C@H](O[C@H]2[C@H](O)[C@@H](O[C@H]3O[C@H](CO)[C@@H](O)[C@H](N)[C@H]3O)[C@H](N)C[C@@H]2N)[C@H](O)[C@@H](O)[C@@H]1O [kanamycin] (10 µM),0.227,100% (inactive)
